# Test results from patent publication US20220289795, “EFFICIENT METHOD FOR PREPARING PPR PROTEIN AND USE OF THE SAME” (EditForce, Inc., published 2022).
# Target: T1, v3.1_PPR16 (Artificial Sequence)
# T1 chain: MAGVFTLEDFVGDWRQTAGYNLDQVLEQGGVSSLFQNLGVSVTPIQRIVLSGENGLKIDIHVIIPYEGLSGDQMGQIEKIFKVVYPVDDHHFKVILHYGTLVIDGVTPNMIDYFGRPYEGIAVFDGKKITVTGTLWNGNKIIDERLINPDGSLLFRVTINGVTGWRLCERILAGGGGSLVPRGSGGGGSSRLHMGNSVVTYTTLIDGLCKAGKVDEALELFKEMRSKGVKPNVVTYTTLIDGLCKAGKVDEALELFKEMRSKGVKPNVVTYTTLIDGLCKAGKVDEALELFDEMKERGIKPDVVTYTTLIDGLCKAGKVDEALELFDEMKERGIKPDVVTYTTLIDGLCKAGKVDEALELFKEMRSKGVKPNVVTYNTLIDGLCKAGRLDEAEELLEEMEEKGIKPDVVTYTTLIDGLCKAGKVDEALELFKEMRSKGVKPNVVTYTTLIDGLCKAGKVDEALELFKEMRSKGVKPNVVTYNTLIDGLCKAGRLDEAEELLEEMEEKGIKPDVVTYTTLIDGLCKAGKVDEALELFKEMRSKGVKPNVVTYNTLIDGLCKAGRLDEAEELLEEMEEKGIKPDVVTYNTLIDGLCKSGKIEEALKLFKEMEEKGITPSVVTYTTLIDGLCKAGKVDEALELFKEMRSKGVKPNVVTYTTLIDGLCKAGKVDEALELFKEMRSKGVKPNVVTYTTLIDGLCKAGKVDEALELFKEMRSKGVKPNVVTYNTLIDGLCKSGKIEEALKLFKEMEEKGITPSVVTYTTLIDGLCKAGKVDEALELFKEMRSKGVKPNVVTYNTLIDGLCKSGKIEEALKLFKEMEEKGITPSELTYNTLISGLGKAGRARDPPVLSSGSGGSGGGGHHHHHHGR
# Assay: RPB-ELISA
# Details: tags: N-terminal luciferase, C-terminal 6xHis; label: 5'-biotin; ssRNA
# Experimental: RNA probes consisting of a designed 30-base sequence containing 18 bases of the target sequence and modified by biotinylation at the 5′ end (RNA_1, RNA_2, RNA_3, RNA_4, and RNA_5, SEQ ID NOS: 61 to 65) were synthesized (Grainer). To a streptavidin-coated plate (Thermo fisher), the 5′-end biotinylated RNA probes were added, reaction was allowed at room temperature for 30 minutes, and the plate was washed with a lysis buffer (20 mM Tris-HCl, pH 7.6, 150 mM NaCl, 5 mM MgCl₂, 0.5% NP-40, 1 mM DTT, 0.1% BSA). For background measurement, wells to which RNA was not added, but 100 μL of the lysis buffer, 1 μL of 100 mM DTT, and 1 μL of 40 unit/4 RNase inhibitor (Takara, 2313A) were added were also prepared. Then, 200 μL of a blocking buffer (20 mM Tris-HCl, pH 7.6, 150 mM NaCl, 5 mM MgCl₂, 0.5% NP-40, 1 mM DTT, 1% BSA) was added, and the plate surface was blocked at room temperature for 30 minutes. Then, 100 μL of E. coli lysate containing luciferase-fused PPR protein having a luminescence level of 1.5×10⁸ LU/μL was added to each well, and the binding reaction was allowed at room temperature for 30 minutes. The well was washed 5 times with 200 μL of a washing buffer (20 mM Tris-HCl, pH 7.6, 150 mM NaCl, 5 mM MgCl₂, 0.5% NP-40, 1 mM DTT). […] The background (luminescence signal value obtained with adding the PPR protein and without adding RNA) was subtracted from the luminescences of the samples to which a solution containing each RNA and PPR protein was added, and the obtained values were used as the binding powers between the PPR protein and RNA.
# By using the V3.1 motif, PPR proteins for the same 23 kinds of target sequences were similarly prepared (SEQ ID NOS: 411 to 433 for the nucleotide sequences, and SEQ ID NOS: 434 to 456 for the amino acid sequences), and bindings of all the combinations were analyzed by using RPB-ELISA. The experimental method was the same as that used in Example 3.
row,Sequence,binding signal [log2 luminescence]
1,GGUGGUGAGGCCCUGGGC,20.6
2,GUGGGGGUGGUAGGAAAU,22.6
